# Screens as filed in PubChem BioAssay.
# rCAG binder: binds r(CAG) RNA repeats. hit rate 1.3% among 370,000. inhibition, % at 3 µM. r(CAG) RNA repeat, TO-PRO-1 dye displacement fluorescence;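 active = inhibition above the plate cutoff, the mean of all test compounds on that plate plus 3 SD, cut at about 35% in these data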;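 note: 0% = DMSO alone and 100% = 100 µM mitoxantrone as full dye displacement; higher means more dye released from RNA so lower well fluorescence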
# AHR act: activates the human aryl hydrocarbon receptor | P35869 | AHR-responsive luciferase reporter cells, luminescence | activation, % at 5 µM | hit rate 2.5% among 320,000; in the data active = activation above about 47%;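 note: 0% = vehicle wells and 100% = reference agonist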
# proKLK7 act: activates the human kallikrein-7 zymogen. purified proKLK7, EDANS-DABCYL substrate fluorescence; 100% is mature enzyme control, 0% vehicle. hit rate 0.9% among 370,000. AID 652039. activation, % at 7 µM. P49862;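 active = activation above the mean of all tested compounds plus 3 SD, computed per campaign excluding outliers beyond control limits, cut at about 13% in these data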
# ADAM17 inh: ADAM17 inhibition, QFRET primary screen. recombinant ADAM17, EDANS/DABCYL FRET peptide cleavage. inhibition, % at 6.95 µM. hit rate 0.83% among 370,000. AID 720648;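 active = inhibition above the mean of compounds lying between control limits plus 3 SD, set per campaign, cut at about 8.5% in these data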;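 note: 0% = DMSO-only wells as the low control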
# Target sequence (P78536 215-824 limits assumed): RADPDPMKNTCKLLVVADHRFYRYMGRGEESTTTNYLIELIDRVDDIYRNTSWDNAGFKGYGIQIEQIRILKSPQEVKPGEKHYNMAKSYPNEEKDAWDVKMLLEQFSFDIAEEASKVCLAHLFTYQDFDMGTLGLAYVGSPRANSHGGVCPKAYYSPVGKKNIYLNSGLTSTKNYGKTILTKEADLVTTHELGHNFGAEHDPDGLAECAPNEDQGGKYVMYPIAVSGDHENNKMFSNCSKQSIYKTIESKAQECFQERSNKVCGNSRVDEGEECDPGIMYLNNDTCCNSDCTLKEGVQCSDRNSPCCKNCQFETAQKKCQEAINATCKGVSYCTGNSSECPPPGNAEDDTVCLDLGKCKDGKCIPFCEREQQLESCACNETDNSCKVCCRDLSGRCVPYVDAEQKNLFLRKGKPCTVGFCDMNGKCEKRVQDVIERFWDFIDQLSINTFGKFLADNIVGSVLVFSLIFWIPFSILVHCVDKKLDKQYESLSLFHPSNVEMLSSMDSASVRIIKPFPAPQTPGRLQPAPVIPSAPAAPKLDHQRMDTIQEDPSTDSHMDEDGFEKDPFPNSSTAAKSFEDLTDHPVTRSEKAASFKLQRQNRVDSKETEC
# ADAM10 inh: inhibits human ADAM10; O14672; recombinant ADAM10, EDANS/DABCYL FRET peptide cleavage, 3 h; inhibition, % at 7 µM; hit rate 0.62% among 370,000; AID 720582;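 active = inhibition above a per-campaign cutoff equal to the mean of compounds falling between control-based bounds plus 3 SD, cut at about 20% in these data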;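 note: 0% = DMSO wells while the 100% control is not disclosed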
# GRIN3A LBD mod: modulates the human NR3A ligand-binding domain; NR3A LBD differential scanning fluorimetry, Tm shift; 0% = protein alone, 100% = glycine-bound protein; Tm shift relative to glycine control, % at 25 µM; hit rate 2.5% among 340,000; AID 1259313;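 active = melting temperature shift of at least 10% of the positive control shift, at one fixed dose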
# ADAM10 confirm: human ADAM10 inhibition, confirmation; shares compounds with ADAM10 inh; ADAM10 QFRET peptide cleavage, EDANS fluorescence; inhibition, % at 6.95 µM; hit rate 1% among 2,100;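 active = inhibition above about 20% chosen separately for each screening run, limit read from the data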;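 note: 0% = DMSO wells and 100% = marimastat wells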
# ADAM17 ctr: inhibits human ADAM17 in ADAM10 exosite counter-screen; ADAM17 QFRET peptide cleavage, EDANS fluorescence; hit rate 0.5% among 2,100; shares compounds with ADAM10 inh; inhibition, % at 6.95 µM;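 active = mean triplicate inhibition above the solvent-only control wells' mean plus 3 SD, cut at about 12% in these data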;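 note: 0% = DMSO wells and 100% = marimastat wells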
# ADAM10 counter: inhibits human ADAM10 in ADAM17 exosite counter-screen; shares compounds with ADAM17 inh; recombinant ADAM10, EDANS/DABCYL FRET peptide cleavage, 3 h; inhibition, % at 6.95 µM; hit rate 47% among 2,900;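 active = mean inhibition over the triplicate runs exceeds the activity threshold set in the earlier primary screen, cut at about 20% in these data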;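 note: 0% = DMSO wells and 100% = marimastat wells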
# ADAM17 confirm: human ADAM17 inhibition, confirmation; shares compounds with ADAM17 inh; recombinant ADAM17, EDANS/DABCYL QFRET peptide cleavage; inhibition, % at 6.95 µM; hit rate 65% among 2,900; AID 743257;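 active = mean inhibition across replicates above the hit cutoff set in the primary screen, cut at about 8.5% in these data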;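 note: 0% = DMSO wells and 100% = marimastat wells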
# Starred values were filed as active, the others as inactive; i = inactive; . = not tested or not shown. This is a sample that favours compounds with a hit; in the whole collection about 7% have one here.
SMILES,rCAG binder,AHR act,proKLK7 act,ADAM17 inh,ADAM10 inh,GRIN3A LBD mod,ADAM10 confirm,ADAM17 ctr,ADAM10 counter,ADAM17 confirm
NC(=S)N/N=C/c1ccc2cccc(OCc3ccccc3)c2n1,1.4,17.2,-172.2,-250.1,i,-2.6,.,.,.,.
CC(=O)c1sc(Nc2nc3cc4c(cc3s2)OCO4)nc1C,1.3,.,-0.3,-3.9,-4.5,4.5,.,.,.,.
O=C(Nc1cccc(Cl)c1)OCCOCCOC(=O)Nc1cccc(Cl)c1,3.3,.,0.9,9.8*,21.3*,36.1*,3.8,1.8,19.5,13.3*
Cc1cc(C)cc(NC(=O)C2(c3ccccc3)CC2(Cl)Cl)c1 (centres undefined),3.3,6.8,0.2,9.9*,20.4*,-0.6,5.7,2.0,13.9,9.6*
Fc1cccc(Nc2nc(-c3ccncc3)nc3ccccc23)c1,2.1,33.1,-0.2,0.2,-0.8,-5.4,.,.,.,.
CCOC(=O)C1=C(C)N(Cc2ccccc2)C(=O)NC1c1ccccc1OS(=O)(=O)c1ccccc1[N+](=O)[O-] (centres undefined),6.4,-0.4,0.7,9.8*,21.3*,1.3,13.9,4.0,49.2*,20.7*
Cc1ccc([C@H]2C[C@H](n3cc(COC(=O)c4ccccc4)nn3)[C@@H](O)CN2Cc2cccs2)cc1,7.7,.,0.0,11.7*,24.4*,.,6.1,2.1,11.8,9.2*
COC(=O)C1CN(Cc2ccc(OC)cc2)CCS(=O)(=O)N1Cc1cn(Cc2ccc(C)cc2)nn1 (centres undefined),4.9,.,0.1,-1.8,-4.2,.,.,.,.,.
Cc1ccc(C)c(Cn2nnc3c(=O)[nH]c(C4CCN(S(=O)(=O)c5ccc(S(=O)(=O)NC6CC6)cc5)CC4)nc32)c1,17.1,0.6,0.4,11.3*,24.6*,12.1*,5.0,1.7,38.5*,20.6*
OC[C@@H](O)[C@H](O)C(/C=N/Nc1ccccc1)=N\Nc1ccccc1,3.6,6.3,0.3,-22.8,-41.3,1.2,.,.,.,.
C=CC[C@H]1c2ccccc2[C@H]2N3N=Cc4ccccc4[C@H]3[C@H](CCCC)C(=O)N2N1C(=O)c1ccccc1,4.7,.,0.1,-1.5,0.9,.,.,.,.,.
COc1cccc(CNC(=O)C2CCCN(S(=O)(=O)c3c(C)noc3/C=C/N(C)C)C2)c1 (centres undefined),24.4,-2.5,-1.1,8.9*,17.3,-3.0,.,.,12.4,6.6
COc1cccc(NC(=O)C(Sc2nnc(-c3ccncc3)n2-c2ccc(Cl)cc2)c2ccccc2)c1 (centres undefined),14.4,6.8,0.1,14.1*,38.3*,-0.1,9.3,2.8,29.8*,15.6*
COc1cc(NC(=O)CN2C(=O)C(c3ccccc3)=NC23CCCCCC3)cc(OC)c1,5.1,-0.7,0.1,8.7*,29.5*,0.3,2.5,1.4,6.0,4.6
CC(=O)N(c1cccc(Cl)c1)c1nc(C)cc(C)c1C#N,-2.1,9.1,0.0,-3.2,-0.7,2.0,.,.,.,.
CC[C@H](CCC(=O)N(c1ccccc1)c1ccccc1)C1CC1,-4.0,.,0.5,1.4,3.6,.,.,.,.,.
COCc1[nH]nc2c1C(c1ccc(F)cc1)NC2=O (centres undefined),2.6,.,0.1,1.7,-5.6,.,.,.,.,.
Cc1ccc(-c2csc(N3CCC(NS(=O)(=O)c4ccc5c(c4)OCCO5)CC3)n2)cc1,13.5,9.6,-0.9,13.0*,23.7*,-2.4,9.7,2.9,20.1*,15.2*
Cc1cc(Cl)c(C)c(S(=O)(=O)N2CCN(CC(=O)N3CCOCC3)CC2)c1Cl,6.3,0.5,0.3,1.8,-12.8,-1.0,.,.,.,.
O=C(Nc1cccc(C(F)(F)F)c1)N1CCC(c2nc(-c3ccc(F)cc3)no2)CC1,-0.3,2.3,0.4,9.6*,20.9*,20.7*,5.6,1.9,34.2*,17.0*
CCOc1ccc(C(Nc2cccnc2)c2cc(Cl)c3cccnc3c2O)cc1 (centres undefined),3.1,1.3,-0.3,14.7*,21.7*,-1.0,45.0*,15.2*,49.1*,27.8*
COCCCN1C(=O)[C@H](CC(=O)N2CCCCC2)[C@]2(C(=O)OC)CCCCC=C12,1.4,.,-0.6,2.3,8.6,.,.,.,.,.
N#CC1=C(N)NC(SCC(=O)Nc2ccc(Br)cc2)=C(C#N)C12CCCCC2,14.9,31.1,0.1,11.4*,21.7*,31.0*,3.1,1.8,29.8*,19.5*
C=CCNc1cccc2c1S(=O)(=O)N[C@@H](Cc1ccccc1)CO2,4.4,.,-0.1,-0.1,-8.3,.,.,.,.,.
O=C1C(NC(=O)N2c3ccccc3C=Cc3ccccc32)CCCCN1Cc1cccc(C(F)(F)F)c1 (centres undefined),0.0,.,0.2,5.5,14.3,.,.,.,.,.
SMILES,rCAG binder,AHR act,proKLK7 act,ADAM17 inh,ADAM10 inh,GRIN3A LBD mod,ADAM10 confirm,ADAM17 ctr,ADAM10 counter,ADAM17 confirm
COc1ccc(CCC(=O)N(C)CC(=O)Nc2cc(C)ccc2C)cc1,-5.5,8.6,0.4,-3.2,-5.6,0.6,.,.,.,.
O=C(Nc1cccc(F)c1)c1cc(S(=O)(=O)NCCC2=CCCCC2)ccc1F,4.4,0.5,0.1,9.1*,23.8*,22.4*,8.2,2.2,22.5*,14.5*
O=C(Nc1ccccc1)Nc1cc(OCC(F)(F)F)cc(OCC(F)(F)F)c1,13.5,.,-0.5,14.5*,31.4*,40.7*,9.3,2.2,28.0*,17.4*
O=C([C@@H]1C[C@H]1c1ccccc1)N1CCC(Oc2cccnc2)CC1,-2.9,.,0.9,-1.2,8.2,.,.,.,.,.
CCOc1ccccc1C1NC(=O)CCC1[N+](=O)[O-] (centres undefined),-0.6,-0.7,-0.3,-1.4,2.5,-0.9,.,.,.,.
COc1ccc(NC(=O)CSc2c3c(nc4ccccc24)CCCC3)c(OC)c1,1.2,2.1,0.8,-2.3,-9.5,-1.5,.,.,.,.
Cc1ccc(S(=O)(=O)N(CC(=O)N=Nc2c(O)[nH]c3ccccc23)c2ccc(C)c(C)c2)cc1,19.7,8.8,0.2,8.9*,22.6*,-2.9,8.4,2.8,26.3*,17.6*
CCCCNC(=O)C(NC(=O)c1ccc(-c2ccccc2)cc1)C(=O)c1ccccc1 (centres undefined),2.8,.,0.0,-4.7,0.6,.,.,.,.,.
CCN1CCCCC(NC(=O)c2cccc(C(F)(F)F)c2)C1=O (centres undefined),-1.2,.,1.1,-2.3,-1.5,.,.,.,.,.
